# PI4K2A block: blocks human PI4K2A kinase activity | 420,000 tested, 0.13% active | purified PI4K2A, ADP-Glo luminescence, 1 h; hits give low values | Q9BTU6 | activity change, negative = inhibition, % at 76.9 µM; in the data active means activity change below about -50%; inconclusive means mostly about -30% to -49%;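 further: -100% = wells without enzyme as full effect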
# Target sequence (Q9BTU6 whole entry, looked up): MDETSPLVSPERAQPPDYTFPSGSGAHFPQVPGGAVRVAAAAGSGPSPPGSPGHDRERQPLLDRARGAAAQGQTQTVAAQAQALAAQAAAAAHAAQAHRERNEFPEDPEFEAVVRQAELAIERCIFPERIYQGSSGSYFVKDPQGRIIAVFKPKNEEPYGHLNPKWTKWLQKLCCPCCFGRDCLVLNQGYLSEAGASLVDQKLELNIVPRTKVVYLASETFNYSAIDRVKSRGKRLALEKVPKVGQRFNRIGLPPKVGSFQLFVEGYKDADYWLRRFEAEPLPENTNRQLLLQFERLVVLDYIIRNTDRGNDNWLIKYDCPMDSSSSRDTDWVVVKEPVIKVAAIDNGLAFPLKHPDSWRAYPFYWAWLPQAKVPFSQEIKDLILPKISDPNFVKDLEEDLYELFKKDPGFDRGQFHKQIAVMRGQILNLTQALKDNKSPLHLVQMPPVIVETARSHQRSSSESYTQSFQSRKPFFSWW
#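 Compounds are screened against recombinant PI4K2A using PI as substrate and ATP, the latter dispensed at 300 microM. Reactions run one hour at ambient temperature before ADP-Glo detection; full inhibition defined by wells lacking enzyme.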
# Tb PGK inh: T. brucei PGK inhibition | Potency, µM (series often up to 57.5 µM), for inactives: top-dose activity change, negative = inhibition, most hits filed as inhibitors | PGK/GAPDH coupled, Kinase-Glo luminescence, 60 min | 380,000 tested, 0.043% active; further: potency means the concentration at half of the fitted maximal effect; nearly all actives have a fitted effect of over 60% in size
#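 Luminescent ATP detection (Kinase-Glo Plus) follows a 60-minute room-temperature incubation, with wells lacking PGK as controls. Buffer: 100 mM TEA (pH 7.6), 5 mM MgCl2, 0.01% Tween-20. Coupling enzyme GAPDH (100 nM final) supplies unstable 1,3-BPG in-well.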
# PI5P4Ka inh: blocks human PI5P4K alpha kinase activity; P48426; PI5P4Kalpha enzyme, ADP-Glo luminescence, 60 min; hits give low values; max response, %; 330,000 tested, 1.2% active; AID 652105; active means max response of -50% or lower; inconclusive means between -30% and -50%; inactive means -30% or higher; further: value at the top dose of about 77 µM
#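 Enzyme plus substrate dispensed, test compounds pinned in, then ATP (5 microM final) added. After 60 min at RT, ADP-Glo reagent 1 for 45 min and reagent 2 for 30 min preceded luminescence imaging.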
# Pin1 inh: inhibitors of human Pin1; Q13526; Pin1 FP peptide displacement, HiFluor488, 10 min; Potency, µM (doses to about 115 µM), without a hit: at the top dose activity, negative = inhibition, actives largely listed as inhibitors; 390,000 tested, 0.009% active; active means well fitted inhibition curve with a large enough effect in the polarisation, with a control signal flat, not every such curve was filed as active; inconclusive means small, poorly fitted or top-dose-only effect, or effect the other way, or a change in a side signal; inactive means no such curve, though single readings can be large or run the other way; the % refers to the polarisation; further: potency means the concentration at half of the fitted maximal effect
# Target sequence (Q13526 whole entry, looked up): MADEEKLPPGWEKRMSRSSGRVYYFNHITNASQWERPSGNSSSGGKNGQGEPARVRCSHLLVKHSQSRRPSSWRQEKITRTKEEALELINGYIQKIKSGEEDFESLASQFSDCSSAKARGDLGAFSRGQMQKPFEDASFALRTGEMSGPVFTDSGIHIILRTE
# Tb PFK block: T. brucei PFK enzyme inhibition; O15648; T. brucei PFK, ADP-Glo luminescence; Potency, µM (doses to about 57.5 µM), for the others: at the top dose activity, negative = inhibition, usual class: inhibitors; 330,000 tested, 0.17% active; AID 485367;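 further: potency means the concentration at half of the fitted maximal effect; 0% = uninhibited 1x PFK enzyme wells and -100% = no-enzyme wells; nearly all actives have a fitted effect of over 60% in size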
#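 Activity is normalized to no-enzyme wells (full inhibition) and 1.25 nM enzyme wells (no inhibition). Reaction: 0.5 mM F6P, 0.1 mM ATP, 45 min RT, ADP-Glo luminescence; concentration-response curves fitted and classed by quality.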
# * marks the source's active call; other numbers are inactive results; i = inactive; ? = inconclusive; · = not tested or not shown; + = active, no number. This excerpt belongs to a sample that is enriched for hits. Unless noted, the call rests on the fitted dose curve; in most records, active means well fitted curve in the direction sought with a large enough effect; inconclusive means small, poorly fitted or top-dose-only effect, or another doubt; inactive means no such curve, though single readings can be large; an effect the other way counts as inactive or inconclusive. Unless noted, on the % scale 0 is the no-effect control and ±100 the full control effect.
SMILES,PI4K2A block,Tb PGK inh,PI5P4Ka inh,Pin1 inh,Tb PFK block
N#C/C(=C\c1ccc(O)c([N+](=O)[O-])c1)C(=O)NCc1ccccc1,3.7,-3.7%,-50.3*,-8.4%,0.4%
O=C(NC(=S)NCCC1=CCCCC1)c1ccccc1Br,0.0,?,-53.8*,4.7%,-28.4%
Cc1cc(C(=O)O)ccc1-c1ccc(/C=C2\NC(=O)N(Cc3ccccc3Cl)C2=O)o1,-6.1,?,-67.4*,·,3.4%
Cc1ccc(-n2c(C)cc(/C=N/NC(=O)CC3(C)OCCO3)c2C)c(C)c1,-3.3,-4.0%,-1.1,2.8%,-0.9%
COc1ccc(-c2nc(-c3ccccn3)no2)cc1,-73.8*,15.8µM*,?,-1.0%,?
Cn1nnnc1Sc1ncnc2scc(-c3ccc4c(=O)ccoc4c3)c12,·,·,·,-4.0%,·
Cc1ccccc1OCc1nnc(SCC(=O)O)n1-c1cccc(Cl)c1,-1.3,4.6%,-52.8*,-3.0%,4.9%
O=C1CC(c2ccc(Cl)cc2)CC(=O)N1,-1.4,·,·,·,·
O=C(CSc1nc2ccccc2n1CCc1ccccc1)c1ccc(O)c(O)c1,-23.8,7.94µM*,-88.7*,·,-24.4%
Cc1ccc(N2NC(=O)/C(=C\c3cc4c(cc3[N+](=O)[O-])OCO4)C2=O)cc1C,-4.0,-3.1%,-57.3*,·,8.6%
Cc1ccc(-n2c(CCc3nc4ccccc4[nH]3)n[nH]c2=S)cc1,-1.2,-0.2%,-57.9*,-8.4%,0.2%
Cc1ccc(Nc2nnns2)cc1C,-1.7,-6.6%,-22.3,-0.3%,-7.3%
C[n+]1c2cc(N)ccc2cc2ccc(N)cc21 (tested in a mixture with another compound),-26.3,·,·,·,·
O=C1C(=Cc2ccco2)CCC1=Cc1ccco1,-59.1*,3.55µM*,-83.5*,·,·
CCOc1ccc2nc(NC(=O)c3ccoc3C)sc2c1,-83.4*,?,?,2.7%,-24.0%
O=c1[nH][nH]c2c(N=Cc3ccccc3O)ccc(F)c12,-26.7,15.8µM*,-103.5*,?,?
O=c1c2c([nH]c3ccccc13)C(=C1CCCC1)CC2,1.7,-9.3%,-51.6*,-1.5%,?
N#CC1=C(N)SC(N)=C(C#N)C1c1cccc(Oc2ccccc2)c1,8.5,·,·,?,1.1%
Clc1ccc(-n2c(SCc3cccc4ccccc34)nnc2-c2ccccc2)cc1,-4.2,·,·,·,·
COc1ccc2c3n(nc2c1)CCN=C3c1ccc(Cl)cc1,2.3,-10.1%,-0.9,4.1%,-6.5%
COc1cc2c(cc1[N+](=O)[O-])-c1ccc([N+](=O)[O-])cc1C2=NNC(N)=S,0.2,-4.9%,-58.6*,·,·
CC(C)(C)NCC(O)COc1ccccc1OCC1CCCO1 (stereo not drawn),-0.1,·,·,·,·
S=c1nc(-c2cc(Cl)ccc2Cl)[nH][nH]1,-3.6,3.4%,-64.2*,-2.5%,-20.0%
CC(=O)Sc1nc(-c2ccccc2)[nH]c1S(=O)(=O)c1ccc(C)cc1,0.3,-1.7%,-80.6*,?,-4.0%
Cc1oc2c(c1C(=O)c1ccc(Cl)cc1)C(=O)C(=O)c1ccccc1-2,-8.9,-12.4%,1.0,-2.0%,1.6%
SMILES,PI4K2A block,Tb PGK inh,PI5P4Ka inh,Pin1 inh,Tb PFK block
S=c1[nH]nc(Nc2ccc(Cl)cc2)s1,-4.4,-10.7%,-73.5*,?,-21.5%
CCCC(=O)OCOC(=O)C1=C(C)NC(C)=C(C(=O)OC)C1c1cccc(Cl)c1Cl (stereo not drawn),-0.6,·,·,·,·
Cn1c2ccccc2c2cc(/C=N/NC(=O)c3cc(O)ccc3O)ccc21,-23.4,-14.0%,-90.3*,·,-15.5%
O=C(O)Cc1cccc(=O)c(O)c1C(=O)O,-3.8,12.6µM*,-17.8,·,·
N#CCSc1nnc(N)s1,8.7,5.3%,-7.3,0.6%,-3.1%
O=[N+]([O-])c1ccc(/C=N/N=C/c2ccc([N+](=O)[O-])o2)o1,-1.4,-7.6%,-14.1,-1.5%,-2.5%
CC1=C(C(=O)OCc2ccccc2)C(c2ccc3ccccc3c2)NC(=O)N1CCCCCC(=O)O (stereo not drawn),-1.5,7.4%,?,-0.2%,-4.3%
O=C(/C=C/c1ccco1)NC(=S)Nc1cc(-c2nc3ccccc3s2)ccc1Cl,-11.2,-10.0%,-56.3*,21.6%,-18.0%
COc1cc(/C=C2\C(=O)ON=C2c2ccccc2)cc(Cl)c1O,-15.6,-12.6%,-66.8*,8.2%,4.2%
O=C1CCc2cc(S(=O)(=O)Nc3ccc(Cl)cc3)ccc2N1,·,·,·,-0.2%,·
COc1cc(/C=N\N=C2/SC(CC(=O)O)C(=O)N2c2ccc(O)cc2)ccc1O (stereo not drawn),0.0,-2.3%,·,2.3%,-1.7%
Nc1nc2ncc(C(=O)c3cc(Cl)cc(Cl)c3O)cc2s1,7.3,-7.7%,-56.6*,?,1.7%
COc1ccc2c(c1)CCCN2C(=O)C1CCCN(S(=O)(=O)c2ccc(Cl)s2)C1 (stereo not drawn),-0.5,·,·,·,·
COc1ccc(OC)c(S(=O)(=O)N2CCCCC2C(=O)N2CCN(c3ccccc3F)CC2)c1 (stereo not drawn),-2.2,·,·,·,·
COc1cc(/C=C2/C(=O)NN(c3ccc(C)c(Cl)c3)C2=O)cc([N+](=O)[O-])c1O,-3.8,·,-67.5*,·,?
COC(=O)[C@]12C[C@H](CC(=O)NCc3ccc(C)o3)C(=O)N(CCC3=CCCCC3)C1=C[C@H](C(C)C)O[C@@H]2C1CC1,4.1,·,·,·,·
COC(=O)CSc1nnc(-c2ccc(NS(=O)(=O)c3ccc(Cl)s3)cc2)o1,9.7,·,·,·,·
COc1ccc(C2=NOC(C)(c3nnc(-c4ccncc4)o3)C2)cc1 (stereo not drawn),-60.1*,i,5.0,-5.6%,·
O=C(O)c1cccc(C(=O)O)c1,-2.9,9.8%,6.1,-5.4%,5.8%
O=C(CSc1nc2ccccc2n1CCc1ccccc1)N1CCOCC1,5.0,-8.7%,1.7,-3.7%,12.4%
OC[C@@H](O)[C@H](O)[C@H](O)[C@@H](O)CO,-0.5,·,·,·,·
Cc1ccc(NC(=O)C2CCN(S(=O)(=O)c3ccccc3)CC2)cc1,3.3,-7.9%,-12.2,-9.6%,-1.0%
COc1ccc(S[C@]2(C(=O)N3CCN(c4ncccn4)CC3)CC(=O)N(C(=O)c3ccccc3)[C@@H]2c2ccc(OC)cc2)cc1,-3.5,·,·,·,·
COc1ccc(CN(CCC(c2ccccc2)c2ccco2)C(=O)c2ccco2)cc1 (stereo not drawn),-10.3,-2.5%,?,48.2%,-8.0%
NS(=O)(=O)c1ccc(-c2cccc(/C=C3\SC(=O)NC3=O)c2)cc1,-0.7,-10.6%,-55.7*,-7.9%,4.6%
O=c1[nH]c2ccccc2c(=O)n1CCCl,-4.6,·,·,·,·
N#CN1CCC(NC(=O)c2cccc(C(F)(F)F)c2)CC1,·,·,·,-19.5%,·
C=CCN(C)CC#Cc1ccccc1C,-3.4,·,·,·,·
O=C(NN=Cc1ccc2c(c1)OCO2)NN=Cc1ccc2c(c1)OCO2,-12.5,-3.4%,-6.2,-4.2%,·

# Bioassay records (PubChem BioAssay)
